Assay results reported in the supplement of paper PMC10127200.
Structures can show the parent of a compound that is named as a salt.

What was measured:
Test in all cases: Euclidean distance of Cell Painting phenotypic profile (signed KS, 77 features) to DMSO centroid (dimensionless distance); 5 or 10 uM (library dependent); higher = stronger phenotypic change vs DMSO (phenoactivity)
Conditions in all cases: 48 h
[1] = test system: 786-O
In short: (§1)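 Phenoactivity is computed as Euclidean distance to the median vehicle profile. The profiles, drawn from 77 Harmony features scored as signed Kolmogorov-Smirnov statistics versus same-plate vehicle wells, were corrected for plate position, correlation-weighted and replicate-averaged at the top dose. Stained cells were imaged confocally at 20X (9 fields/well) after 48 h with library compounds at 10 or 5 uM, 0.1% DMSO final, in five cancer lines and a healthy fibroblast line.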

[2] = test system: A549
In short: as §1

[3] = test system: DU145
In short: as §1

[4] = test system: FB
In short: as §1

[5] = test system: HEPG2
In short: as §1

[6] = test system: OVCAR4
In short: as §1

Row | SMILES | Euclidean distance [1] | Euclidean distance [2] | Euclidean distance [3] | Euclidean distance [4] | Euclidean distance [5] | Euclidean distance [6]
1 | O=C(NOCC1CC1)c1ccc(F)c(F)c1Nc1ccc(I)cc1Cl | 2.48 | 3.7 | 2.78 | 2.12 | 2.22 | 2.06
2 | CC(C)c1onc(-c2c(Cl)cccc2Cl)c1COc1ccc(/C=C/c2cccc(C(=O)O)c2)c(Cl)c1 | 1.58 | 0.795 | 1.01 | 1.26 | 1.42 | 1.02
3 | CC(=O)O[C@@]12CO[C@@H]1C[C@H](O)[C@@]1(C)C(=O)[C@H](O)C3=C(C)[C@@H](OC(=O)[C@H](O)[C@@H](NC(=O)OC(C)(C)C)c4ccccc4)C[C@@](O)([C@@H](OC(=O)c4ccccc4)[C@H]21)C3(C)C [Docetaxel] | 3.54 | 2.71 | 3.65 | 2.64 | 2.16 | 2.64
4 | C=CC(=O)Nc1cc(Nc2nccc(-c3cn(C)c4ccccc34)n2)c(OC)cc1N(C)CCN(C)C [Osimertinib (AZD9291)] | 4.93 | 4.24 | 4.29 | 5.35 | 5.16 | 4.21
5 | COc1cc(Nc2c(C#N)cnc3cc(OCCCN4CCN(C)CC4)c(OC)cc23)c(Cl)cc1Cl [Bosutinib (SKI-606)] | 3.85 | 3.56 | 2.93 | 3.66 | 3.22 | 4.14
6 | Cc1ccc(S(=O)(=O)Cc2nc(-c3ccc(C(=O)NCc4cccnc4)cc3)oc2C)cc1 | 3.04 | 2.65 | 2.6 | 1.11 | 1.68 | 2.14
7 | CNC(=O)c1ccc2cc([C@@]3(O)CCn4cncc43)ccc2c1 [TAK-700 (Orteronel)] | 0.951 | 0.683 | 0.67 | 1.1 | 1.1 | 0.845
8 | Nc1ccc(C(=O)Nc2cccc(-c3nc(N4CCOCC4)c4oc5ncccc5c4n3)c2)cn1 | 4.09 | 5.02 | 4.16 | 1.63 | 3.45 | 2.25
9 | O=C1C(CC[S+]([O-])c2ccccc2)C(=O)N(c2ccccc2)N1c1ccccc1 (racemic) [(+/-)-Sulfinpyrazone] | 1.01 | 1.79 | 1.38 | 1.22 | 0.755 | 0.993
10 | O=C(NC(NC(=S)Nc1ccc(F)c([N+](=O)[O-])c1)C(Cl)(Cl)Cl)C(c1ccccc1)c1ccccc1 (stereo not drawn) | 1.02 | 2.27 | 1.38 | 1.49 | 1.56 | 1.25
11 | COc1cc(Nc2ncc(F)c(Nc3ccc4c(n3)N(COP(=O)(O)O)C(=O)C(C)(C)O4)n2)cc(OC)c1OC [R788 (Fostamatinib) Disodium] | 1.37 | 2.39 | 2.15 | 3.19 | 0.696 | 2.19
12 | CC(=O)OCC(CCn1cnc2cnc(N)nc21)COC(C)=O [Famciclovir] | 1 | 0.742 | 0.892 | 0.846 | 0.598 | 1.57
13 | CO[C@H]1CC[C@H](N2C(=O)CNc3ncc(-c4ccc(C(C)(C)O)nc4)nc32)CC1 | 3.2 | 3.38 | 2.56 | 3.76 | 2.34 | 3
14 | CCNC(=O)CCC/C=C\C[C@@H]1[C@@H](/C=C/[C@@H](O)CCc2ccccc2)[C@H](O)C[C@@H]1O [Bimatoprost] | 1.63 | 1.42 | 0.906 | 1.4 | 0.869 | 1.27
15 | CO[C@H]1C(=O)[C@]2(C)[C@@H](OC)C[C@H]3OC[C@@]3(OC(C)=O)[C@H]2[C@H](OC(=O)c2ccccc2)[C@]2(O)C[C@H](OC(=O)[C@H](O)[C@@H](NC(=O)OC(C)(C)C)c3ccccc3)C(C)=C1C2(C)C [Cabazitaxel] | 3.68 | 3.16 | 3.88 | 2.6 | 1.97 | 2.5
16 | CC(C)(OCc1nn(Cc2ccccc2)c2ccccc12)C(=O)O [Bindarit] | 0.377 | 0.614 | 0.791 | 0.934 | 0.939 | 0.825
17 | NCCc1c[nH]cn1 [Histamine] | 1.05 | 1.15 | 1.33 | 1.24 | 1.08 | 1.27
18 | CCCCCCOC(=O)NC(=N)c1ccc(NCc2nc3cc(C(=O)N(CCC(=O)OCC)c4ccccn4)ccc3n2C)cc1 [Dabigatran Etexilate] | 1.9 | 1.35 | 1.17 | 1.58 | 1.58 | 1.47
19 | CCn1cc(-c2ccnc3[nH]c(-c4cccc(CN(C)C)c4)cc23)c(-c2ccc(NC(=O)N(C)C)cc2)n1 | 2.56 | 2.73 | 2.29 | 3.38 | 2.7 | 2.8
20 | CCN(CC)C(=O)Nc1ccc(OCC(O)CNC(C)(C)C)c(C(C)=O)c1 (stereo not drawn) [Celiprolol hydrochloride] | 0.816 | 0.829 | 1.41 | 1.17 | 0.422 | 1.24
21 | COc1ccccc1OCC(O)CO (stereo not drawn) [Guaifenesin] | 1.05 | 0.957 | 1.4 | 1.24 | 1.99 | 1.31
22 | CO[C@@]1(NC(=O)CSC[C@@H](N)C(=O)O)C(=O)N2C(C(=O)O)=C(CSc3nnnn3C)CS[C@@H]21 [Cefminox Sodium] | 1.29 | 0.521 | 2.14 | 1.02 | 0.714 | 1.32
23 | COc1ccc(C(=O)CC(=O)c2ccc(C(C)(C)C)cc2)cc1 [Avobenzone] | 1.41 | 0.547 | 0.714 | 1.02 | 0.762 | 0.989
